Assay outcomes deposited in PubChem BioAssay by The Scripps Research Institute Molecular Screening Center.
The sample as a whole holds a higher share of hits than the screen did.
GBA enhancer = glucocerebrosidase activity enhancement. activation, % at 10 µM. AID 784. L444P Gaucher fibroblasts, 4-MU-glucoside fluorescence, 3 days. P04062. 30,000 compounds, 0.44% hits; in the data active means activation above about 65%;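 further: 0% = vehicle wells and 100% = positive control wells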
Target sequence (P04062 whole entry L483P): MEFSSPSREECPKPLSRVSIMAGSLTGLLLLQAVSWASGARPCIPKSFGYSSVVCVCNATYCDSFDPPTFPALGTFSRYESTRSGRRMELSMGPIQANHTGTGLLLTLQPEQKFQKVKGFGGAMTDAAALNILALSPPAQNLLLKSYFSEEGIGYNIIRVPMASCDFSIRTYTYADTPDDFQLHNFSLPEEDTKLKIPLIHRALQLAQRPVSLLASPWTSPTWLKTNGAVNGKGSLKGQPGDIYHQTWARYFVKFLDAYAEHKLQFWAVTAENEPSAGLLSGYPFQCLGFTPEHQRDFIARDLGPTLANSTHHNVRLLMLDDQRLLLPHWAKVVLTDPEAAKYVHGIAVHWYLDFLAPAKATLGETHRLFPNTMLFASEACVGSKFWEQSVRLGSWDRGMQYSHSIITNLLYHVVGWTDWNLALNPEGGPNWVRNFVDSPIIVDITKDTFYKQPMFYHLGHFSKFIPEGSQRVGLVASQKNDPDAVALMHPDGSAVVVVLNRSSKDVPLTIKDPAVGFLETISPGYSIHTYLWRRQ
* = called active by the depositor.

SMILES	GBA enhancer
CCOC(=O)N1CCN(C(=O)C2CCC(C(=O)N3CCN(C(=O)OCC)CC3)CC2)CC1 (configuration not stated)	5
COc1ccccc1C(=O)Nn1cnc2ccccc2c1=O	-7
CCN1CCN(C(c2ccccc2F)c2nnnn2Cc2ccc3c(c2)OCO3)CC1 (configuration not stated)	7
CC(C)(C)NC(=O)CSc1nncn1NCc1ccccc1	68*
Cc1ccccc1OCc1nc2ccccc2c(=O)n1/N=C/c1ccco1	-12
COc1cc(OC)nc(NC(=O)CSc2nc3ccccc3[nH]2)n1	4
COC(=O)CN1CCN(C(=O)c2ccc(F)cc2)c2ccccc2C1	106*
Cc1ccc(OCCCC(=O)Nc2ccc(S(=O)(=O)Nc3cc(C)on3)cc2)cc1	-15
Cc1nnc(Sc2nc(Sc3nnc(C)s3)nc(N3CCN(C)CC3)n2)s1	-18
O=C(COC(=O)c1n[nH]c2ccccc12)NC(=O)NC12CC3CC(CC(C3)C1)C2	-45
Cc1ccc(-n2ncc(C(=O)N3CCc4ccccc4C3)c2NC(=O)c2ccco2)cc1C	-2
Cc1cc(C)cc(N2CCN(C(=O)N3CCOCC3)CC2)c1	72*
CCOC(=O)CN1C(=O)C2(OCCCO2)c2ccccc21	0
NS(=O)(=O)c1ccc(NC(=O)CCc2ccccc2)cc1	2
N#C/C(C(=O)N1CCOCC1)=C1/SC=C(c2ccccc2)N1c1ccccc1	-9
CN=C1SC(CC(=O)Nc2cccc(C(F)(F)F)c2)C(=O)N1C (configuration not stated)	135*
Cc1ccc(S(=O)(=O)N2CCSC2c2ccco2)cc1 (configuration not stated)	-1
Cc1cc(C(=O)OCn2nnc3ccccc3c2=O)c(C)n1-c1ccccc1	6
O=C(O)CN1C(=O)C2(OCCCO2)c2ccccc21	4
COc1ccc(S(=O)(=O)N(CC(=O)NCC2CCCO2)c2ccccc2)cc1OC (configuration not stated)	75*
Cc1ccc(S(=O)(=O)NCC(=O)N(CC(=O)NCc2ccccc2)CC2CCCO2)cc1 (configuration not stated)	5
COC(=O)n1c(SC)nc2ccccc21	-10
O=C(COC(=O)C1CCCCC1C(=O)N1CCc2ccccc21)NCc1ccco1 (configuration not stated)	6
CCCn1c(NC(=O)C2CCN(S(=O)(=O)c3cccs3)CC2)nc2ccccc21	-10
O=C(CN1C(=O)C2(OCCCO2)c2ccccc21)NCc1ccccc1	-4
SMILES	GBA enhancer
CCn1c(COc2ccc(C)cc2)nnc1SCC(=O)Nc1ccc2c(c1)OCCO2	4
CCOc1cc2[nH]c(=O)n(CC3CCC(C(=O)NC(C)CC)CC3)c(=O)c2cc1OCC (configuration not stated)	-9
Cc1cc2ccccc2c(=O)n1CC(=O)N1CCN(c2cccc(Cl)c2)CC1	-13
CC1CCCCN1C(=O)Cn1c(=O)n(CCC(=O)NCc2ccco2)c(=O)c2sccc21 (configuration not stated)	-6
CC(=O)Nc1ccc(S(=O)(=O)NCc2ccc(C(=O)NCc3ccc4c(c3)OCO4)cc2)cc1	35
CC(=O)OCCNC(=O)Cn1cnc2c1c(=O)n(C)c(=O)n2C	-11
O=C1CC(NC23CC4CC(CC(C4)C2)C3)C(=O)N1c1ccc2c(c1)OCO2 (configuration not stated)	-16
Cc1nc(SCC(=O)Nc2ccccc2)c2oc3ccccc3c2n1	-60
COC(=O)N1CCN(S(=O)(=O)c2ccc(F)cc2)CC1	-89
CN1CCN(C(=O)c2cc3c(n(-c4ccccc4)c2=O)CC(C)(C)CC3=O)CC1	-6
c1ccc2c(c1)ncn2CCn1cnc2ccccc21	-21
O=C(O)CN1C(=O)CSc2ccccc21	-8
O=C(NCc1cccs1)C1CC(=O)N(c2ccc(F)cc2)C1 (configuration not stated)	-9
CN(C1=NC(=O)C(CC(=O)Nc2ccc(Br)cc2)S1)c1ccc(O)cc1 (configuration not stated)	3
COc1ccc(-c2cc(C(F)(F)F)nc(NCc3ccco3)n2)cc1OC	-36
CC(=O)N1C(C(=O)O)CSC1c1cccc(C)c1 (configuration not stated)	122*
O=C(CCCNS(=O)(=O)c1cccc2nsnc12)NCc1ccccc1	-16
Cc1cccn2c(=O)c(C=Nc3ccccc3)c(NCCO)nc12	-23
CC1CCCCC1NC(=O)CN1CCC(O)(c2ccc(F)cc2)CC1 (configuration not stated)	-42
Cc1cc(C)nc(Sc2nc(C)nc3c2oc2ccccc23)n1	136*
COc1ccc(C(=O)n2nc(-c3ccccc3)nc2N)cc1OC	71*
COc1cccc(-c2cc(C(F)(F)F)nc(NCc3ccco3)n2)c1	106*
Cc1cc(NC(=O)CSc2nc3ccccc3[nH]2)no1	100*
CCOC(=O)c1nn(-c2ccccc2)c(=O)c(C#N)c1C	3
O=C(CCCC(=O)N1CCCc2ccccc21)N1CCCc2ccccc21	-11
CC(=O)NC(CCS(C)(=O)=O)C(=O)Nc1ccc(F)cc1Cl (configuration not stated)	-49
